# This is a sample that favours compounds with a hit; in the whole collection about 4.6% have one here.
# TIM10 inh = inhibits growth of TIM10 yeast strain; S. cerevisiae TIM10 strain growth, BacTiter-Glo luminescence, 24 h; inhibition, % at 10 µM; 330,000 compounds, 1.4% hits; AID 463195;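 active = inhibition of 40% or more at the single tested concentration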;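 note: wild-type TIM10 isogenic control strain grown at permissive 25 °C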
# V-ATPase pHluor = regulators of yeast V-ATPase proton transport. S. cerevisiae, pHLuorin cytosolic pH fluorescence. response, % at 10 µM. 350,000 compounds, 0.37% hits; in the data active = response mostly above about 7.3%, no sharp cut-off; inactive = mostly below about 5.4%; note: actives read high
# tim23-1 inh = growth inhibitors of tim23-1 mutant yeast | S. cerevisiae tim23-1 growth, BacTiter-Glo luminescence, 24 h | inhibition, % at 20 µM | 330,000 compounds, 1.3% hits | AID 463212;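 active = growth inhibition of the mutant yeast at or above 50%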;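 note: temperature-sensitive mutant grown at 25 °C; plate controls were DMSO-treated mutant yeast for no effect and medium wells lacking yeast for full effect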
# SKKanGAS inh = blocks kanamycin growth of S. pyogenes SKKanGAS strain | BacTiter-Glo, 6 h | inhibition, % at 7.5 µM | 300,000 compounds, 1.3% hits | AID 1662;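 active = mean replicate score, as percent of positive control median, at least 50; inconclusive = mean below 50 but one replicate at or above 50; inactive = mean and every replicate below 50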;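 note: strain carries kanamycin resistance gene driven by streptokinase promoter and grows in 40 µg/ml kanamycin; loss of luminescence reflects streptokinase promoter inhibition or plain growth inhibition; 0% = median of DMSO wells and 100% = positive control at its reference dose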
# PfHsp90 set2 = growth inhibition of yeast expressing Plasmodium Hsp90. S. cerevisiae expressing PfHsp90, BacTiter-Glo ATP, 48 h; yeast lacking PDR1 and PDR3 efflux regulators. inhibition, % at 9.4 µM. 310,000 compounds, 0.32% hits;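 active = every replicate shows inhibition above about 80%, whatever the replicate mean, limit read from the data; inconclusive = mean inhibition reaches the set limit but some replicate falls short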;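 note: 0% = DMSO neutral controls and 100% = 20 µM radicicol positive controls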
# tim10-1 inh = tim10-1 yeast growth inhibition. AID 463190. 330,000 compounds, 2.2% hits. inhibition, % at 20 µM. S. cerevisiae tim10-1 ts strain growth, BacTiter-Glo, 24 h;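 active = inhibition of at least 40%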;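 note: mutant grown at 25 °C; 0% = DMSO wells with yeast and 100% = wells holding no yeast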
# tim10-1 conf = tim10-1 yeast growth inhibition, confirmed. shares compounds with tim10-1 inh. S. cerevisiae tim10-1 ts strain growth, BacTiter-Glo, 24 h. inhibition, % at 20 µM. 7,400 compounds, 56% hits. AID 463213;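 active = inhibition of yeast growth at or above a set limit in either of two repeat tests at 20 µM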;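 note: tim10-1 mutant grown at permissive 25 °C to find synthetic lethal compounds; 0% = DMSO yeast wells and 100% = medium wells without yeast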
# tim10 confirm = TIM10 yeast growth inhibition, confirmed; shares compounds with TIM10 inh; S. cerevisiae tim10 strain growth, BacTiter-Glo luminescence, 24 h; inhibition, % at 10 µM; 4,600 compounds, 63% hits;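 active = inhibition of yeast growth at or above a set limit in either of two replicates at 10 µM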;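 note: this counterscreen used the strain with wild-type TIM10; 0% = yeast with DMSO and 100% = medium wells lacking yeast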
# tim23-1 confirm = confirmation of tim23-1 mutant yeast growth inhibitors; shares compounds with tim23-1 inh; S. cerevisiae tim23-1 growth, BacTiter-Glo luminescence, 24 h; inhibition, % at 20 µM; 4,400 compounds, 83% hits;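 active = inhibition above about 39% in either of two replicate wells at 20 µM, limit read from the data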;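 note: temperature-sensitive tim23-1 mutant grown at 25 °C; 0% = DMSO wells with yeast and 100% = medium wells without yeast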
# * hit, by the source's call; ? = inconclusive; . = no result shown.
SMILES,TIM10 inh,V-ATPase pHluor,tim23-1 inh,SKKanGAS inh,PfHsp90 set2,tim10-1 inh,tim10-1 conf,tim10 confirm,tim23-1 confirm
CC(=O)Nc1nc(-c2ccccc2)c(-c2ccccc2)o1,30,1,46,7,24,40,.,.,.
CC1C(c2ccccc2)=Nn2c(=O)n(-c3ccccc3)c(=O)n21 (stereo not drawn),.,0,.,.,.,.,.,.,.
Cc1cccc(N2CCN(S(=O)(=O)c3ccc4c(c3)NC(=O)C(C)S4)CC2)c1C (stereo not drawn),10,4,55*,20,-52,50*,21,.,34
Cc1cc(C)nc(S/C=C/C(=O)c2ccccc2F)n1,53*,5,64*,0,-10,43*,28,53*,63*
CC(C)=CCC/C(C)=C/CNC(=O)C[C@H]1C[C@H](C(=O)N2CCCCC2)[C@@]2(C)c3[nH]c4cc(CCC(=O)N(C)C)ccc4c3CCN2C1=O,0,-4,33,.,-2,17,.,.,.
Cc1cc(C)c2cc(C)c(SCC(=O)NCc3ccco3)nc2c1,32,0,50*,0,-13,44*,43*,.,56*
CCc1nc2ccccc2c2nc3ccccc3n12,44*,-3,51*,4,3,59*,46*,22,48*
O=C(CSc1ncnc2sc3c(c12)CCCC3)c1ccco1,5,-6,35,-3,-31,39,.,.,.
CCOC(=O)c1c(C)sc2c1N(C(=O)CCl)c1cc(Cl)ccc1S2,21,-6,61*,-3,.,43*,43*,.,50*
O=C(O)c1cccc(NC(=O)c2cccc(S(=O)(=O)N3CCc4ccccc4C3)c2)c1,-12,0,6,11,-39,1,.,.,.
COc1cc(/C=N/Nc2ccccc2[N+](=O)[O-])cc(OC)c1O,6,0,6,-3,-26,30,.,.,.
COc1ccc(CC(=O)O/N=C(\N)Cc2ccc(OC)cc2)cc1,1,1,4,2,-8,10,.,.,.
NNc1nc(-c2ccccc2)c2cc(Br)ccc2n1,56*,1,62*,65*,3,44*,48*,30,28
CC1CCN(C(=O)c2ccc3c(c2)NC(=O)/C(=C/c2ccccc2)S3)CC1,-7,-2,50*,76*,-17,42*,1,.,47*
Cc1ccc(N2C(=O)/C(=C/c3cccnc3)SC2=S)cc1,9,-3,25,6,-22,19,.,.,.
Cc1ccc(S(=O)(=O)c2ccc([N+](=O)[O-])cn2)cc1,73*,2,75*,17,95*,73*,68*,70*,75*
COc1ccccc1C/C(N)=N/OC(=O)c1ccc(C)c([N+](=O)[O-])c1,86*,-2,75*,0,-32,69*,43*,86*,42*
Cc1ccc(/C(N)=N/OC(=O)c2ccc(F)cc2)cc1,67*,5,68*,-3,14,59*,55*,69*,65*
COCCNC(=O)/C(C#N)=C/c1c(F)cccc1Cl,66*,3,82*,-5,-27,63*,56*,63*,77*
c1ccn2cc(-c3ccc4c(c3)OCCO4)nc2c1,12,-2,31,8,40,19,.,.,.
CC(C)CNC(=S)NC(=O)c1ccc([N+](=O)[O-])cc1,26,-1,53*,-3,-32,40,32*,.,42*
Nc1nn2cc(-c3ccc(Br)cc3)nc2c2ccccc12,59*,3,77*,25,-3,41*,65*,65*,82*
Cc1ccc(C(=O)OCC(=O)N(C)c2ccccc2)c(C)c1,18,1,52*,1,-17,57*,50*,.,46*
